Tests used:
Assay in all cases: DAPPL (digital affinity profiling via proximity ligation, sequencing); 10 mM Tris-HCl pH 7.5, 50 mM NaCl, 1 mM DTT, 4% glycerol, room temperature, 30 min; GST-TFs on glutathione beads, 16-mer random dsDNA library, 0.1% formaldehyde crosslink after washing; high values mean tight binding
Conditions in all cases: protein: recombinant; tags: N-terminal GST; dsDNA, one strand shown
ERF = target: T1, ERF (Homo sapiens, UniProt P50548 1-548)
T1 sequence: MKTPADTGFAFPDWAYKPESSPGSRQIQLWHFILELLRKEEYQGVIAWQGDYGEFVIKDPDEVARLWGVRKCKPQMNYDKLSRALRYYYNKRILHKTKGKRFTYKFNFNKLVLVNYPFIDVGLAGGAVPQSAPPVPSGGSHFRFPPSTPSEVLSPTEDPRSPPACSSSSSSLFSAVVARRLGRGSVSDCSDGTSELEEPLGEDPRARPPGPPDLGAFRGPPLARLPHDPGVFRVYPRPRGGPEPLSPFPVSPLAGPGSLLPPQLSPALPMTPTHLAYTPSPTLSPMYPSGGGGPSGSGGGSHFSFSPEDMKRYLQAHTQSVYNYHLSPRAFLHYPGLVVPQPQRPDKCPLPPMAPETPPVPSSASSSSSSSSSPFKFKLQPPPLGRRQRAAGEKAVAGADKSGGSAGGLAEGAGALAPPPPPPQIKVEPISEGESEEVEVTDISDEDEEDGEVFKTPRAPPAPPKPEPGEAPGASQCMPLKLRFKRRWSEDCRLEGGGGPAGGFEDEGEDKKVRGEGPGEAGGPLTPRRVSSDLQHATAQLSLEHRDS
Procedure, shortened: (§1)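 Binding signal is each hexamer's read frequency for a factor divided by its frequency in the tag-only sample. The factors were GST-fused human transcription factors from yeast, captured on glutathione beads, DNA-barcoded and pooled with that sample. Pools were incubated with 200 nmole of a random double-stranded 16-mer DNA library in Tris/NaCl/DTT/glycerol buffer at room temperature for 30 min, then washed, crosslinked with 0.1% formaldehyde, proximity-ligated with BsaI/T4 ligase (1 h, 37 °C), PCR-amplified and sequenced on an Illumina NextSeq500.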

ETV3L = target: T2, ETV3L (Homo sapiens, UniProt Q6ZN32 1-361)
T2 sequence: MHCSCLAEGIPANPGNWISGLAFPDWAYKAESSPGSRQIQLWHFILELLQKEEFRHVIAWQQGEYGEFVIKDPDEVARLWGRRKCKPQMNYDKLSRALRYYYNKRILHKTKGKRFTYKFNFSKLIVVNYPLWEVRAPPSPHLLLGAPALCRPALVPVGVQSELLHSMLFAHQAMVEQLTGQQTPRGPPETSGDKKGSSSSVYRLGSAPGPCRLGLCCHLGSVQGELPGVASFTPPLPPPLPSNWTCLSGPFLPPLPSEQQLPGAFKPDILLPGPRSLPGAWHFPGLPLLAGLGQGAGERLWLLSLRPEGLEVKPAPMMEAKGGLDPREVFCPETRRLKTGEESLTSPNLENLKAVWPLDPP
Procedure, shortened: as §1

ETS2 = target: T3, ETS2 (Homo sapiens, UniProt P15036 1-469)
T3 sequence: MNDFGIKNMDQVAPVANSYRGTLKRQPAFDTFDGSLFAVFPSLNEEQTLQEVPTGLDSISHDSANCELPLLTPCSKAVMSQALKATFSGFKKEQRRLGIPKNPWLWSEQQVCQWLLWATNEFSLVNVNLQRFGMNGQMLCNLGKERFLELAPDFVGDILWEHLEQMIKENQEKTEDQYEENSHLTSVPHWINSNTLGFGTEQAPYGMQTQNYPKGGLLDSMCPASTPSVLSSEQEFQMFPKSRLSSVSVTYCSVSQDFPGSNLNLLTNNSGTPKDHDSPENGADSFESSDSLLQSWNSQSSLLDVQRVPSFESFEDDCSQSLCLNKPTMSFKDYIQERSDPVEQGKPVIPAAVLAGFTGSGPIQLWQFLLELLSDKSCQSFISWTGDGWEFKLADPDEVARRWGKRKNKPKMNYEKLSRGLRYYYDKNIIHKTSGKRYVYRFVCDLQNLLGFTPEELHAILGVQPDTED
Procedure, shortened: as §1

SPDEF = target: T4, SPDEF (Homo sapiens, UniProt O95238 1-335)
T4 sequence: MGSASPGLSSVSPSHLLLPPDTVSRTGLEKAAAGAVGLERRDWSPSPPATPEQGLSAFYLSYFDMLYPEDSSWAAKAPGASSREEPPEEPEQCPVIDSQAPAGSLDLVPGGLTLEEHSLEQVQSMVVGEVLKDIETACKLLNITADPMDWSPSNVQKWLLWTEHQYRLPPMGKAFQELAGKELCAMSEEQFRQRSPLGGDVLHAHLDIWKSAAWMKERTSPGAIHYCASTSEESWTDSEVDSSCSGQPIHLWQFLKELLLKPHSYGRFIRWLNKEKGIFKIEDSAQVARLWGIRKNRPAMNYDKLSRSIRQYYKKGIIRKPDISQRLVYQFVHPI
Procedure, shortened: as §1

ETV7 = target: T5, ETV7 (Homo sapiens, UniProt Q9Y603 1-341)
T5 sequence: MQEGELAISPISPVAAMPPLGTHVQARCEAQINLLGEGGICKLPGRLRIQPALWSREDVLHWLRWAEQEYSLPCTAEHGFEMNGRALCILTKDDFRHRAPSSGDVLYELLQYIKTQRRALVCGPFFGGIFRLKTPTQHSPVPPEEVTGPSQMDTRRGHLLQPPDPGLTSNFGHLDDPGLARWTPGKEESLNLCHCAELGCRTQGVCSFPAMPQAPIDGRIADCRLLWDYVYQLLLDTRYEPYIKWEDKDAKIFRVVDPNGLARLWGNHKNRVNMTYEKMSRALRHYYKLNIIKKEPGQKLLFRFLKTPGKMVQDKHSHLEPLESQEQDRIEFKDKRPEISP
Procedure, shortened: as §1

ELF5 = target: T6, ELF5 (Homo sapiens, UniProt Q9UKW6-2 1-255)
T6 sequence: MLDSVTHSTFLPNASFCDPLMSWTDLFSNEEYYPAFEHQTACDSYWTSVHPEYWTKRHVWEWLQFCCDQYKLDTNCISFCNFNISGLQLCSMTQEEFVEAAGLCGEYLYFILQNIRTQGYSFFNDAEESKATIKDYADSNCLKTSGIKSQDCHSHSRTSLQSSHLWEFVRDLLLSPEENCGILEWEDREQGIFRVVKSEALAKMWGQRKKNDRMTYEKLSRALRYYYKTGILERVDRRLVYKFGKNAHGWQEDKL
Procedure, shortened: as §1

ETV3 = target: T7, ETV3 (Homo sapiens, UniProt P41162-2 1-143)
T7 sequence: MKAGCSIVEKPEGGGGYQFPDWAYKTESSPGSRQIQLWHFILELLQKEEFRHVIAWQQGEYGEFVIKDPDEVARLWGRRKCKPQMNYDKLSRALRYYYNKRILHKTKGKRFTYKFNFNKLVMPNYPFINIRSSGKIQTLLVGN
Procedure, shortened: as §1

ETV6 = ETV6 (Homo sapiens, UniProt P41212 1-452)
Procedure, shortened: as §1

Chain of ETV6 (P41212 whole entry): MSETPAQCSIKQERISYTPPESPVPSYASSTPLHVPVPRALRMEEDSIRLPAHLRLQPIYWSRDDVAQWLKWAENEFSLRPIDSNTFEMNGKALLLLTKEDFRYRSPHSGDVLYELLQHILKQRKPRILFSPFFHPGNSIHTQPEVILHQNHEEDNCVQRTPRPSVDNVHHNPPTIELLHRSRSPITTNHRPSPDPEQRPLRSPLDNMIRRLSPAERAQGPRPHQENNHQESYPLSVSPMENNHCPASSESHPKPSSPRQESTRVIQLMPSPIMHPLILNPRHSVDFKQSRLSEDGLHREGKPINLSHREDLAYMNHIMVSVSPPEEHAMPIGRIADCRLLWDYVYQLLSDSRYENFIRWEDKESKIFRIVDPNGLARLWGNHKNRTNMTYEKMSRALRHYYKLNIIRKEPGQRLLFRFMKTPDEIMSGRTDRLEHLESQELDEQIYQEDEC

Sequence | binding signal (ERF) | binding signal (ETV3L) | binding signal (ETS2) | binding signal (SPDEF) | binding signal (ETV7) | binding signal (ELF5) | binding signal (ETV3) | binding signal (ETV6)
ATGACT | 1.36 fold enrichment (6-mer frequency, TF over GST control) | 1.47 fold enrichment (6-mer frequency, TF over GST control) | 1.42 fold enrichment (6-mer frequency, TF over GST control) | 1.29 fold enrichment (6-mer frequency, TF over GST control) | 1.38 fold enrichment (6-mer frequency, TF over GST control) | 1.32 fold enrichment (6-mer frequency, TF over GST control) | 1.27 fold enrichment (6-mer frequency, TF over GST control) | 1.3 fold enrichment (6-mer frequency, TF over GST control)
AAGTAT | 1.38 fold enrichment (6-mer frequency, TF over GST control) | 1.47 fold enrichment (6-mer frequency, TF over GST control) | 1.46 fold enrichment (6-mer frequency, TF over GST control) | 1.31 fold enrichment (6-mer frequency, TF over GST control) | 1.5 fold enrichment (6-mer frequency, TF over GST control) | 1.56 fold enrichment (6-mer frequency, TF over GST control) | 1.46 fold enrichment (6-mer frequency, TF over GST control) | 1.58 fold enrichment (6-mer frequency, TF over GST control)
AATACC | 1.29 fold enrichment (6-mer frequency, TF over GST control) | 1.15 fold enrichment (6-mer frequency, TF over GST control) | 1.21 fold enrichment (6-mer frequency, TF over GST control) | 1.11 fold enrichment (6-mer frequency, TF over GST control) | 1.21 fold enrichment (6-mer frequency, TF over GST control) | 1.17 fold enrichment (6-mer frequency, TF over GST control) | 1.17 fold enrichment (6-mer frequency, TF over GST control) | 1.16 fold enrichment (6-mer frequency, TF over GST control)
TTGCGA | 1.29 fold enrichment (6-mer frequency, TF over GST control) | 1.14 fold enrichment (6-mer frequency, TF over GST control) | 1.14 fold enrichment (6-mer frequency, TF over GST control) | 1.11 fold enrichment (6-mer frequency, TF over GST control) | 1.14 fold enrichment (6-mer frequency, TF over GST control) | 1.12 fold enrichment (6-mer frequency, TF over GST control) | 1.08 fold enrichment (6-mer frequency, TF over GST control) | 1.11 fold enrichment (6-mer frequency, TF over GST control)
CGATTA | 1.07 fold enrichment (6-mer frequency, TF over GST control) | 1.23 fold enrichment (6-mer frequency, TF over GST control) | 1.08 fold enrichment (6-mer frequency, TF over GST control) | 1.09 fold enrichment (6-mer frequency, TF over GST control) | 1.18 fold enrichment (6-mer frequency, TF over GST control) | 1.11 fold enrichment (6-mer frequency, TF over GST control) | 1.18 fold enrichment (6-mer frequency, TF over GST control) | 1.13 fold enrichment (6-mer frequency, TF over GST control)
TCCGGT | 3.43 fold enrichment (6-mer frequency, TF over GST control) | 3.57 fold enrichment (6-mer frequency, TF over GST control) | 3.76 fold enrichment (6-mer frequency, TF over GST control) | 5.35 fold enrichment (6-mer frequency, TF over GST control) | 3.35 fold enrichment (6-mer frequency, TF over GST control) | 4.56 fold enrichment (6-mer frequency, TF over GST control) | 4.02 fold enrichment (6-mer frequency, TF over GST control) | 4.04 fold enrichment (6-mer frequency, TF over GST control)
TCTAAA | 1.17 fold enrichment (6-mer frequency, TF over GST control) | 1.18 fold enrichment (6-mer frequency, TF over GST control) | 1.21 fold enrichment (6-mer frequency, TF over GST control) | 1.21 fold enrichment (6-mer frequency, TF over GST control) | 1.18 fold enrichment (6-mer frequency, TF over GST control) | 1.16 fold enrichment (6-mer frequency, TF over GST control) | 1.28 fold enrichment (6-mer frequency, TF over GST control) | 1.12 fold enrichment (6-mer frequency, TF over GST control)
CTTAAA | 1.17 fold enrichment (6-mer frequency, TF over GST control) | 1.3 fold enrichment (6-mer frequency, TF over GST control) | 1.28 fold enrichment (6-mer frequency, TF over GST control) | 1.27 fold enrichment (6-mer frequency, TF over GST control) | 1.19 fold enrichment (6-mer frequency, TF over GST control) | 1.16 fold enrichment (6-mer frequency, TF over GST control) | 1.22 fold enrichment (6-mer frequency, TF over GST control) | 1.26 fold enrichment (6-mer frequency, TF over GST control)
GGCTCC | 1.28 fold enrichment (6-mer frequency, TF over GST control) | 1.27 fold enrichment (6-mer frequency, TF over GST control) | 1.21 fold enrichment (6-mer frequency, TF over GST control) | 1.48 fold enrichment (6-mer frequency, TF over GST control) | 1.25 fold enrichment (6-mer frequency, TF over GST control) | 1.33 fold enrichment (6-mer frequency, TF over GST control) | 1.3 fold enrichment (6-mer frequency, TF over GST control) | 1.25 fold enrichment (6-mer frequency, TF over GST control)
TCGACA | 1.35 fold enrichment (6-mer frequency, TF over GST control) | 1.3 fold enrichment (6-mer frequency, TF over GST control) | 1.31 fold enrichment (6-mer frequency, TF over GST control) | 1.23 fold enrichment (6-mer frequency, TF over GST control) | 1.39 fold enrichment (6-mer frequency, TF over GST control) | 1.27 fold enrichment (6-mer frequency, TF over GST control) | 1.4 fold enrichment (6-mer frequency, TF over GST control) | 1.42 fold enrichment (6-mer frequency, TF over GST control)
AAACAC | 1.34 fold enrichment (6-mer frequency, TF over GST control) | 1.37 fold enrichment (6-mer frequency, TF over GST control) | 1.38 fold enrichment (6-mer frequency, TF over GST control) | 1.31 fold enrichment (6-mer frequency, TF over GST control) | 1.34 fold enrichment (6-mer frequency, TF over GST control) | 1.3 fold enrichment (6-mer frequency, TF over GST control) | 1.33 fold enrichment (6-mer frequency, TF over GST control) | 1.32 fold enrichment (6-mer frequency, TF over GST control)
AAAACG | 1.24 fold enrichment (6-mer frequency, TF over GST control) | 1.19 fold enrichment (6-mer frequency, TF over GST control) | 1.21 fold enrichment (6-mer frequency, TF over GST control) | 1.2 fold enrichment (6-mer frequency, TF over GST control) | 1.14 fold enrichment (6-mer frequency, TF over GST control) | 1.18 fold enrichment (6-mer frequency, TF over GST control) | 1.15 fold enrichment (6-mer frequency, TF over GST control) | 1.25 fold enrichment (6-mer frequency, TF over GST control)
CGACAA | 1.18 fold enrichment (6-mer frequency, TF over GST control) | 1.24 fold enrichment (6-mer frequency, TF over GST control) | 1.16 fold enrichment (6-mer frequency, TF over GST control) | 1.27 fold enrichment (6-mer frequency, TF over GST control) | 1.12 fold enrichment (6-mer frequency, TF over GST control) | 1.14 fold enrichment (6-mer frequency, TF over GST control) | 1.15 fold enrichment (6-mer frequency, TF over GST control) | 1.31 fold enrichment (6-mer frequency, TF over GST control)
TTTGAA | 1.11 fold enrichment (6-mer frequency, TF over GST control) | 1.19 fold enrichment (6-mer frequency, TF over GST control) | 1.23 fold enrichment (6-mer frequency, TF over GST control) | 1.15 fold enrichment (6-mer frequency, TF over GST control) | 1.17 fold enrichment (6-mer frequency, TF over GST control) | 1.1 fold enrichment (6-mer frequency, TF over GST control) | 1.22 fold enrichment (6-mer frequency, TF over GST control) | 1.23 fold enrichment (6-mer frequency, TF over GST control)
CCCATT | 1.32 fold enrichment (6-mer frequency, TF over GST control) | 1.3 fold enrichment (6-mer frequency, TF over GST control) | 1.43 fold enrichment (6-mer frequency, TF over GST control) | 1.19 fold enrichment (6-mer frequency, TF over GST control) | 1.38 fold enrichment (6-mer frequency, TF over GST control) | 1.4 fold enrichment (6-mer frequency, TF over GST control) | 1.24 fold enrichment (6-mer frequency, TF over GST control) | 1.29 fold enrichment (6-mer frequency, TF over GST control)

— publication PMC7862700, “An all-to-all approach to the identification of sequence-specific readers for epigenetic DNA modifications on cytosine”
